Bioassay records: PubChem BioAssay, National Center for Advancing Translational Sciences (NCATS)
KB-V1 MDR tox – kills drug-selected multidrug resistant KB-V1 cells | AID 1347076 | KB-V1 MDR cells viability, CellTiter-Glo, 72 h | hit rate 3.4% among 400,000 | Potency, µM (doses to about 46.1 µM), usual class: cytotoxic; note: % is set by controls: 0 for no effect and ±100 for the full control effect; nearly all actives have a fitted effect of over 60% in size
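KB-V1, DMEM (no phenol red) + 10% FBS; cpd pin-transferred, titration series; 72 h, 37 degrees C; CellTiter-Glo, luminescence. Data normalized, curve-fit.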
MCF10A rerep – inducers of DNA re-replication in MCF 10A breast cells | MCF 10A DNA re-replication, Hoechst nuclear intensity, 48 h | Potency, µM (titrated, usually from 46.1 µM), without a hit: top-dose activity, positive = re-replication, actives largely listed as activators | hit rate 2.9% among 350,000 | AID 624296; note: % of control where 0% means no effect; nearly all actives have a fitted effect of over 50% in size
KB-3-1 tox – kills parental KB-3-1 adenocarcinoma cells | KB-3-1 viability, CellTiter-Glo ATP luminescence, 72 h | Potency, µM (doses to about 46.1 µM), hits mostly cytotoxic | hit rate 1.4% among 400,000 | AID 1347075; note: % is set by controls: 0 for no effect and ±100 for the full control effect; nearly all actives have a fitted effect of over 60% in size
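Parental KB-3-1 viability, qHTS format: 72 h compound exposure, 37 °C; CellTiter-Glo; media-only wells and DMSO plates as controls; concentration-effect fits on corrected data.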
HT1080NT lethal – kills 2HG-producing HT-1080-NT fibrosarcoma cells; HT-1080-NT fibrosarcoma viability, CellTiter-Glo ATP luminescence, 48 h; Potency, µM (series often up to 46.1 µM), for inactives: at the highest dose activity, negative = less viability, most hits filed as cytotoxic; hit rate 1.6% among 360,000;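 note: NT is the 2HG producing partner of a matched IDH1 knockdown line; 0% = DMSO-treated cells and -100% = media-only wells without cells; nearly all actives have a fitted effect of over 55% in size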
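750 cells/well, RPMI + 5% FBS; 2 h settle, compound pin-transfer, 48 h at 37 degrees C. CellTiter-Glo 10 min RT, luminescence. Normalized to DMSO and media-only wells.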
SW480 rerep – DNA re-replication induction in SW480 cells; hit rate 1.8% among 340,000; AID 624297; SW480 DNA re-replication, Hoechst DNA content imaging, 48 h; Potency, µM (highest dose often 46.1 µM), for the others: top-dose re-replication activation, usual class: activators; note: % of control where 0% means no effect; nearly all actives have a fitted effect of over 55% in size
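Image-based read-out: total Hoechst fluorescence of nuclei (405 nm excitation, 500-530 nm emission), with hits raising the fraction of high-intensity nuclei. SW480 colon cells incubated 48 hr with compounds at 37 C.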
HT1080 IDH1KD tx – toxicity to HT-1080 IDH1 knockdown cells (counter line). hit rate 2% among 360,000. HT-1080 IDH1 knockdown viability, ATP luminescence, 48 h. AID 686971. Potency, µM (series often up to 46.1 µM), inactives show top-dose activity, negative = toxicity, hits mostly cytotoxic;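 note: 0% = DMSO wells and -100% = cell-free medium wells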
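Using the IDH1-knockdown HT-1080 line run in the same batch and compound series as the NT line, viability after 48 h at 37 °C was determined by CellTiter-Glo luminescence and expressed as % activity.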
* = called active by the depositor; i = inactive; ? = inconclusive; nt = no result shown; ! = not confirmed by another sample; [ ] = remark or other dose. An excerpt weighted towards active compounds, which were near 7.9% of everything screened. Calls come from the whole dose curve; as a rule, active = well fitted curve in the direction sought with a large enough effect; inconclusive = small, poorly fitted or top-dose-only effect, or another doubt; inactive = no such curve, though single readings can be large; an effect the other way counts as inactive or inconclusive. Potency is the fitted concentration of half-maximal effect.

SMILES	KB-V1 MDR tox	MCF10A rerep	KB-3-1 tox	HT1080NT lethal	SW480 rerep	HT1080 IDH1KD tx
O=C(Nc1ccncc1)c1ccc(NS(=O)(=O)c2cccc(F)c2)cc1	?	?	?	5%	-6%	-11%
CC(=O)Oc1cccc(N2C(=O)C3C4C=CC(C4=C(C)C)C3C2=O)c1 (stereo not given)	i	15%	i	-13%	-4%	-1%
O=C(c1ccc(F)cc1)c1ccc(OCC(=O)N2CCOCC2)cc1	i	16%	i	-3%	1%	4%
O=[N+]([O-])/C=C/c1cn(Cc2ccc(F)cc2)c2ccccc12	i	?	i	?	?	11µM*
CCn1c(SCc2ccccc2Cl)nc2nc3c(cc2c1=O)CCCC3	i	18µM*	?	-8%	?	-29%
O=C(COc1cccc2ccccc12)Nc1cc(Cl)ccc1C(=O)O	?	6.5µM*	i	-20%	1%	-28%
Cc1cc2c(n1-c1ccc(Br)cc1)CC(C)(C)CC2=O	26µM*	3%	i	10%	1%	7%
CCN(CC)c1ccc2cc(S(=O)(=O)c3ccc(C)cc3)c(=O)oc2c1	i	2.6µM*	i	15%	3.3µM*	5%
O=C(CN1CCC(C(=O)c2ccc(F)cc2)CC1)Nc1ccc(F)cc1	?	13%	i	-19%	-1%	-20%
Cc1nn(Cc2c(F)cccc2Cl)c(C)c1NC(=O)C1CC1	i	1%	i	11%	0.52µM*	22%
COc1ccc(Cl)cc1NC(=S)NCCN1CCOCC1	i	0.46µM*	i	1%	?	3%
CN(C)S(=O)(=O)c1cccc(NC(=O)CSc2nncn2-c2ccccc2)c1	i	0.65µM*	?	-3%	-47%	4%
Cc1c(CN(C)C)c2c(n1Cc1ccccc1)C(=O)c1ccccc1-2	?	4%	?	23µM*	0%	16µM*
O=C(C#Cc1ccccc1)c1ccco1	i	?	?	12µM*	5.8µM*	6.5µM*
COc1ccc(N(C(=O)c2snc(C(N)=O)c2N)C(C(=O)NC2CCCC2)c2ccc3ncccc3c2)cc1 (stereo not given)	i	?	i	-19%	?	-12%
O=C1C2C3C=CC([C@@H]2C(=O)N1C1CC1)[C@H]1C(=O)N(C2CC2)C(=O)C31 (stereo not given in full)	i	-7%	i	13%	-10%	7%
CC(Sc1nncs1)C(=O)Nc1ccc2c(c1)OCCO2 (stereo not given)	i	-2%	i	19%	-308%	8%
O=C(Nc1ccc(Nc2ccccc2)cc1)c1cc([N+](=O)[O-])ccc1Cl	i	4%	i	?	-4%	18µM*
Cc1c(C(=O)N(Cc2ccco2)Cc2cccs2)oc2ccccc12	16µM*	?	i	2%	-5%	8%
O=C(CCCn1c(=O)c2sccc2n(Cc2ccc(F)cc2)c1=O)NCc1ccco1	i	6%	?	10µM*	6%	?
N#Cc1ccc(N2Cc3ccccc3C2=NC(=O)c2cccnc2Cl)cc1	16µM*	?	?	2%	3%	-3%
CSc1nc2sc3c(c2c(=O)n1-c1ccc(C)c(Cl)c1)CCN(C(C)=O)C3	i	nt	i	nt	nt	nt
COc1ccccc1CNn1c(-c2cccc(C)c2)nc2ccccc2c1=O	23µM*	14%	i	-1%	-4%	-5%
CC(C)CN(C(=O)COC(=O)C12CC3CC(CC(C3)C1)C2)c1c(N)n(Cc2ccccc2)c(=O)[nH]c1=O	i	-21%	?	?	4.1µM*	?
COc1ccc(CCNC(=O)c2cc3c(-c4ccc(OC)c(OC)c4)nn(C)c3s2)cc1OC	?	nt	i	nt	nt	nt
SMILES	KB-V1 MDR tox	MCF10A rerep	KB-3-1 tox	HT1080NT lethal	SW480 rerep	HT1080 IDH1KD tx
CN(C)CCNC(=O)c1ccc(COc2ccc(Cl)cc2Cl)cc1	18µM*	?	?	10µM*	?	?
N#CC(CC(=O)c1ccc(Cl)cc1)c1ccccc1 (stereo not given)	16µM*	1%	i	-2%	-3%	-4%
COc1ccc2nc(Sc3c([N+](=O)[O-])nc(C)n3Cc3ccccc3)[nH]c2c1	i	?	?	?	?	21µM*
CCOc1ccc(N2C(=O)CC(N(CCc3ccccc3)C(=O)/C=C/C(=O)O)C2=O)cc1 (stereo not given)	i	-4%	i	-1%	-3%	-4%
COc1ccc(OC)c(NS(=O)(=O)c2ccc(N3CCCC3=O)cc2)c1	2.1µM*	?	0.82µM*	0.52µM*	0.82µM*	0.52µM*
N#Cc1c(-c2ccc(Cl)cc2)cc(-c2ccccc2)nc1SCC(=O)O	i	1%	i	-13%	-5%	0%
CCC(=O)N(C)CCc1cc2c(c(OC)c1/C=N/NC(=O)c1ccncc1)OCO2	i	-7%	i	13%	-10%	20%
COc1cc(CNCCN2CCOCC2)ccc1OCc1ccc(Cl)cc1	i	?	?	?	?	?
CCOc1ccc(C(=O)NCc2ccco2)cc1OCC	i	-6%	i	6%	?	4%
COC(=O)c1sccc1NC(=O)CSc1ccccc1NS(=O)(=O)c1ccc(Br)cc1	4.1µM*	18%	21µM*	1%	28%	-3%
CCN(CC)c1ccc(NC(=O)COc2ccccc2C#N)cc1S(=O)(=O)Nc1ccc(OC)cc1	3.7µM*	?	i	1%	?	11%
COc1ccc(-c2cc(-c3ccc(OC)cc3)c(C#N)c(SC)n2)cc1	i	21µM*	i	6%	23%	8%
COC(=O)c1c(C)oc2ccc(N(C(=O)c3ccncc3)S(=O)(=O)c3ccc4ccccc4c3)cc12	?	3.3µM*	?	?	-2%	?
Cc1ccc(-c2csc3n[nH]c(=S)n23)cc1	12µM*!	1%	?	-1%	3%	1%
O=C(Nc1ccc2c(c1)OCCO2)c1ccc(Cl)c(Cl)c1	i	10%	i	-15%	-1%	-17%
O=C(CN(Cc1ccccc1)S(=O)(=O)c1cccc(C(F)(F)F)c1)NC1CCCCC1	3.7µM*	3%	i	-9%	-367%	-7%
O=C1N(Cc2cccnc2)C[C@@H]2C[C@@H](c3ccc(-c4ccccc4)cc3)N3CCC[C@@]123	?	15%	i	-18%	-38%	-20%
O=C1NC2(CCCCC2)NN1c1ccccc1	i	10%	i	?	-1%[9.22 µM]	5.2µM*
CCOC(=O)c1cnc(-n2cc(C)cn2)nc1NCc1ccc2c(c1)OCO2	4.1µM*	28%	i	3%	7%	23%
